From PubChem BioAssay
Giardia kill: Small Molecules that selectively kill Giardia lamblia: qHTS. Giardia lamblia trophozoite viability. activity change, % at 7.66 µM, hits read low. 0.15% of 340,000 active; in the data active = activity change below about -80%; inconclusive = between about -30% and that limit;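 note: parasites exposed to compound for two days anaerobically before the ATP read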
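Giardia trophozoites, 100 cells per well, were exposed to compounds for 48 hrs at 37 deg C under anaerobic conditions; viability was then read as ATP content by bioluminescence after 15-30 min at room temperature.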
TDP1 block: qHTS Assay for Inhibitors of Tyrosyl-DNA Phosphodiesterase (TDP1); Tyrosyl-DNA phosphodiesterase 1 (Homo sapiens), Q9NUW8; recombinant TDP1, AlphaScreen DNA substrate cleavage; Potency, µM (titrated, usually from 130 µM), actives largely listed as inhibitors; 0.28% of 350,000 active; note: nearly all actives have a fitted effect of over 40% in size
Target sequence (Q9NUW8 whole entry, looked up): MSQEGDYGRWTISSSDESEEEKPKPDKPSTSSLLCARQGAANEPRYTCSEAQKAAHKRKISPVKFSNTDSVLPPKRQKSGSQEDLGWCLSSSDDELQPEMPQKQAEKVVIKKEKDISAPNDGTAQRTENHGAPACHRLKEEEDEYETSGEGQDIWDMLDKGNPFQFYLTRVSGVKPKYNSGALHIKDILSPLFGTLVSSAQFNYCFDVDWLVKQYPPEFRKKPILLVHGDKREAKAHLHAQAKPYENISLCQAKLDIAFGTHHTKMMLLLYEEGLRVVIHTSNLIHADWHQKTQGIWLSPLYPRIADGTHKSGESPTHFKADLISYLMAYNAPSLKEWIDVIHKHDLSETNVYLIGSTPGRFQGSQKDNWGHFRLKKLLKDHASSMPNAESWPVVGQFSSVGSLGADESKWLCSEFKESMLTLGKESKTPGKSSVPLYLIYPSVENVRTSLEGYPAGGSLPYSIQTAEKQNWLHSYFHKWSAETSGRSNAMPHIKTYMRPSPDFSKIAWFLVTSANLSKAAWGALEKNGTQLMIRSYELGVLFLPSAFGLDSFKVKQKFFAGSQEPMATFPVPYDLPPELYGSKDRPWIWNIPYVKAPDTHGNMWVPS
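Enzyme-compound mixtures sat 15 min at room temperature, followed by a 5 min reaction with 15 nM final substrate and 10 min with AlphaScreen beads. Recombinant human Tdp1 was used at 1 nM final.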
DT40 TDP1 CPT: qHTS for Inhibitors of human tyrosyl-DNA phosphodiesterase 1 (TDP1): qHTS in cells in presence of CPT; chicken DT40 Tdp1-/-;hTDP1 cells + 20 nM CPT, ATP luminescence, 48 h; Potency, µM (doses to about 46.2 µM), actives largely listed as inhibitors; 12% of 420,000 active; note: nearly all actives have a fitted effect of over 55% in size
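Cell growth measured by CellTiter-Glo luminescence after a minimum 48 h, 37 C compound exposure with 20 nM CPT in Tdp1-knockout DT40 cells stably expressing hTDP1, seeded 400/well; qHTS titration format.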
ELG1 repair inh: qHTS screen for small molecules that inhibit ELG1-dependent DNA repair in human embryonic kidney (HEK293T) cells expressing luciferase-tagged ELG1; HEK293T ELG1-luciferase reporter, luminescence, 16 h; DNA damage induced by 5-fluorouridine; 2.3% of 330,000 active; Potency, µM (series often up to 46.1 µM), usual class: inhibitors; note: nearly all actives have a fitted effect of over 55% in size
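Quantitative HTS, concentration-response format. 2,000 cells/well co-treated with 5-fluorouridine and compound, 16 hr in 5% CO2 at 37 °C; ONE-Glo luminescence read after 30 min.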
IL-1B inflam inh: qHTS for Inhibitors of Inflammasome Signaling: IL-1-beta AlphaLISA Primary Screen; THP-1 LPS/ATP IL-1B secretion, AlphaLISA, 16 h; stronger effect = lower value; AID 743279, 2014; 4.7% of 360,000 active; activity change, % at 57.5 µM; in the data active = activity change below about -50%; inconclusive = mostly about -30% to -49%
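Secreted IL-1B measured by AlphaLISA bead assay after 16 h compound exposure of THP-1 cells; compounds (final up to 57.5 uM) added 1 h before LPS (250 ng/mL) and ATP (1.25 mM) stimulation; lower signal means less secretion.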
TDP1 cell noCPT: qHTS for Inhibitors of human tyrosyl-DNA phosphodiesterase 1 (TDP1): qHTS in cells in absence of CPT; DT40 Tdp1-/- hTDP1 cells, no CPT, ATP luminescence, 48 h; Potency, µM (titrated, usually from 46.2 µM), hits mostly inhibitors; AID 686978, 2013; 15% of 420,000 active; note: nearly all actives have a fitted effect of over 55% in size
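Readout: luminescence from CellTiter-Glo after 30 min in the dark at RT. Cells: DT40 Tdp1-/- with stable hTDP1, 400/well. Exposure: compounds alone, ≥48 hr, 37 °C.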
Numbers stand for hits; - = inactive; ? = inconclusive; . = no result shown. A selection: hits, their analogues and other compounds. The true share with any hit is near 19%. Unless noted, calls come from the whole dose curve; as a rule, active = well fitted curve in the direction sought with a large enough effect; inconclusive = small, poorly fitted or top-dose-only effect, or another doubt; inactive = no such curve, though single readings can be large; an effect the other way counts as inactive or inconclusive.

SMILES	Giardia kill	TDP1 block	DT40 TDP1 CPT	ELG1 repair inh	IL-1B inflam inh	TDP1 cell noCPT
O=C(/C=C/c1ccccc1)c1c[nH]c2ccccc12	-	.	-	?	?	-
CC1CCCC(NC(=S)NC(=O)c2ccco2)C1C (stereo unspecified)	-	-	14.6µM	-	-	?
O=S(=O)(c1cccc(C(F)(F)F)c1)N1CCC(Oc2ccc(-n3cnnn3)cc2)CC1	.	-	5.8µM	.	.	4.6µM
COc1ccc(-c2cc(C(F)(F)F)nc(SCCC(=O)Nc3ccc(OC)c(OC)c3)n2)cc1	.	-	13µM	.	.	14.6µM
CCOc1cc(/C=N/N=C(N)N)ccc1OCc1ccc(Cl)cc1	-	-	15µM	-	-108	16µM
CCOC(=O)c1cc(C(C)=O)n2ccccc12	-	-	-	-	-	-
C=CCOC(=O)C1=C(C)NC(SCC(N)=O)=C(C#N)C1c1ccc(C)cc1 (stereo unspecified)	-	-	-	-	-	?
O=C(NCC1CCN(Cc2ccccc2Cl)CC1)c1cc2ccc3cccnc3c2[nH]1	.	-	?	.	.	16.4µM
CCc1cc2ccccc2nc1SCC(=O)Nc1cc(OC)c(OC)cc1C(=O)O	-	-	-	-	-	-
CCc1ccc(NC(=O)C2CCN(c3nn4c(=O)cc(C)nc4s3)CC2)cc1	.	-	?	.	.	?
NS(=O)(=O)c1cccc(NC(=O)COC(=O)CNC(=O)c2ccc(-c3ccccc3)cc2)c1	-	-	-	-	-	-
COc1ccc(-c2cc(C)no2)cc1S(=O)(=O)N1CCN(c2ccccn2)CC1	-	-	?	?	-77	21µM
CC1CC(C)CN(C(=O)c2ccc(-c3ccc([N+](=O)[O-])cc3)o2)C1 (stereo unspecified)	-	-	16.4µM	?	?	16.4µM
Cc1nn(Cc2ccc(Cl)cc2Cl)c(C)c1NC(=O)CCl	-	-	15µM	15µM	-101	13µM
CCOC(=O)c1c(C)[nH]c(C)c1S(=O)(=O)N1CCCC(C(=O)N2CCN(c3cccc(Cl)c3)CC2)C1 (stereo unspecified)	.	-	21µM	.	.	21µM
CCN(CC)c1ccc(NC(=O)Cn2c(C(C)NC(=O)c3ccc(C)cc3)nc3ccccc32)cc1 (stereo unspecified)	-	.	-	-	-	-
C=CCOC(/C=C/c1ccccc1)C[Si](C)(C)C (stereo unspecified)	-	-	.	.	.	.
O=C(Cn1nnc(-c2ccccc2)n1)Nc1cccc(S(=O)(=O)N2CCOCC2)c1	-	-	?	-	-	12µM
CC1CCN(c2ncnc3c2c(-c2ccccc2)cn3-c2ccc(Br)cc2)CC1	.	-	-	.	.	-
COc1cccc2nc3cc(C)c(C)cc3nc12	-	-	13µM	?	-	18.4µM
CC(C)N(C(=O)[C@H]1C[C@H](CC(=O)NCC23CC4CC(CC(C4)C2)C3)C(=O)N2CCc3c([nH]c4ccc(Cl)cc34)[C@]12C)C(C)C	-	-	18µM	?	-75	13µM
CN(Cc1ccccc1)C(=O)N1CCOCC1	-	-	-	-	-	-
CCCCn1nnnc1SCC(=O)c1cc(Cl)ccc1OC	-	-	-	-	-57.3	-
C=CCNc1nc(N)c(C(=C(C#N)C#N)c2ccc(Br)cc2)s1	-	-	?	18µM	-	?
COc1cc2c(c(NC(C)=O)c1)N(C(C)=O)CCC2	-	.	-	.	-	-
SMILES	Giardia kill	TDP1 block	DT40 TDP1 CPT	ELG1 repair inh	IL-1B inflam inh	TDP1 cell noCPT
Cc1cc(=O)n2nc(N3CCCC(C(=O)NCc4cccc(Br)c4)C3)sc2n1 (stereo unspecified)	-	-	-	-	-	-
Cc1cc(C)cc(N2C(N)=NC(N)=NC2c2ccccc2F)c1 (stereo unspecified)	-	.	?	-	-	0.65µM
O=C(Oc1ccccc1)N1CCC2(CC1)CCN(c1ccccc1)CC2	.	.	?	.	.	18.4µM
CC(=O)c1ccc(NC(=O)CC2Sc3ccccc3NC2=O)cc1 (stereo unspecified)	.	.	12µM	.	.	13µM
O=C1c2ccccc2-c2cc([N+](=O)[O-])c([N+](=O)[O-])cc21	.	.	0.398µM	.	.	0.501µM
COc1ccnc(CS(=O)c2nc3cc(C(O)(F)F)ccc3[nH]2)c1OC (stereo unspecified)	-	.	-	?	-	?
c1ccc(CNc2nc(-c3ccccc3)nc3ccccc23)cc1	-	.	-	-	-89.3	-
COc1cc(-c2nnc(SCC(=O)Nc3ccc(F)c(Cl)c3)o2)cc(OC)c1OC	.	-	-	.	.	-
C[C@@H]1O[C@@H](OC[C@H]2O[C@@H](Oc3c(-c4ccc(OCCO)c(OCCO)c4)oc4cc(OCCO)cc(O)c4c3=O)[C@H](O)[C@@H](O)[C@@H]2O)[C@H](O)[C@H](O)[C@H]1O	.	.	-	.	.	-
Oc1ccc2ccccc2c1CNc1ccccn1	-	.	-	-	-	-
COCCNC(=O)C1(C)Cc2c(-c3ccc4c(c3)OCO4)ccnc2O1 (stereo unspecified)	.	.	11.6µM	.	-	8.2µM
CCOC(=O)c1ccc(NC(=O)c2c(NCc3cccs3)sc3c2CCCCC3)cc1	.	-	10.3µM	.	.	8.2µM
NC(=O)NN=C1CC2CC1C1C=CCC21 (stereo unspecified)	-	.	-	.	-	-
Cc1cc(C)cc(CC(Cc2nc3ccccc3[nH]2)c2nc3ccccc3[nH]2)c1 (stereo unspecified)	-	-	?	?	-69	26µM
Cc1cc(-c2ccccc2)nc(N/N=C/c2ccccc2F)n1	-	.	?	?	-	?
Cc1cccc(N(C)C(CNS(=O)(=O)c2ccccc2)c2ccccc2)c1 (stereo unspecified)	.	-	16µM	.	.	?
C=CCSc1nc2c(C(=O)OCC)nnn2c2ccccc12	-	.	?	-	-	9.2µM
COc1cc(NC(=O)CSc2nc3nc(C)c(Cc4ccccc4Cl)c(C)n3n2)cc(OC)c1	.	-	?	.	.	?
CCCOc1ccccc1C1CC(=O)NC(C)=C1C(=O)OCC(C)C (stereo unspecified)	-	-	21µM	-	-	16µM
CCC(CC)C(=O)N(C)c1c(C)nc2c(OCc3ccc(Cl)cc3)cccn12	.	.	8.2µM	.	-	?
O=C(Cc1cccs1)NNC(=S)NC(=O)c1ccco1	-	-	?	?	-	29µM
Cc1cc(C(=O)COC(=O)c2cc(O)c3ccccc3c2O)c(C)n1CC1CCCO1 (stereo unspecified)	-	-	16.4µM	-	-	?
S=C1NC[C@H](Cc2ccccc2)N1CC1CCN(CCCC2CCCC2)CC1	-	.	?	.	-67	?
COc1ccc(-n2c(NN)nc3sc4c(c3c2=O)CCCC4)cc1	-	-	-	-	-	?
COc1ccc(Cn2c3nc4ccccc4nc3c3c(=O)n(Cc4ccco4)c(C)nc32)cc1	.	32µM	.	-	.	.
COc1ccc(-n2c3c(cc(-c4nc(-c5ccc(C)cc5)cs4)c2=O)C(=O)CC(C)(C)C3)cc1	.	-	-	.	.	-
COc1ccc(OC)c(Nc2nc(N)c([N+](=O)[O-])c(N3CCOCC3)n2)c1	-	.	?	?	?	?
O=C(Nc1cc([N+](=O)[O-])ccc1N1CCCC1)c1cccs1	-	-	-	?	?	-
Cc1ccc(C(=O)N(Cc2cc3cc4c(cc3nc2N2CCOCC2)CCC4)CC2CCCO2)cc1 (stereo unspecified)	.	.	-	.	.	-
O=C(NCCCN1CCOCC1)C(=O)N/N=C/c1cccc2ccccc12	-	.	-	-	-	-
